MIN6 prolif – induces beta-cell replication in MIN6 cells. 0.29% of 330,000 active. MIN6 cells proliferation, ATPlite luminescence, 48 h; cells starved in 0.2% serum; 100% = growth in 10% serum. proliferation, % at 10 µM. AID 2380;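 active = compounds whose signal lies at least 3.5 SD above the mean of all wells on their plate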;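 also: 0% = DMSO-treated cells in low-serum medium and 100% = 10% serum control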
M18AAP inhibitor – blocks P. falciparum M18 aspartyl aminopeptidase. inhibition, % at 7.35 µM. 1.2% of 290,000 active. recombinant PfM18AAP, H-Glu-NHMec fluorogenic cleavage;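 active = inhibition above the campaign mean inhibition over all tested compounds plus 3 SD, cut at about 28% in these data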;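 also: 0% = plate median of test compound wells and 100% = 2 mM ZnCl2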
ALR H2O2 inh – inhibitors of human sulfhydryl oxidase ALR; purified ALR, DTT oxidation, H2O2 HRP-luminol luminescence; inhibition, % (test concentration not listed); 3.8% of 290,000 active; AID 485317;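 active = mean replicate inhibition above about 79%, with every replicate also reaching it, limit read from the data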
Target sequence (P55789 whole entry, looked up): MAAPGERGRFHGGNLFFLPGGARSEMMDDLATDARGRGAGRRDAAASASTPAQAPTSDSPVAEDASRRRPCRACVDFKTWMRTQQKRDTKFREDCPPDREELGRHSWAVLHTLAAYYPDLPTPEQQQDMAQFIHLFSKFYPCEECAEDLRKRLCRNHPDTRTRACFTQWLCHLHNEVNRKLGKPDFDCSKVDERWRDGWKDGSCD
JMJD2C inh – blocks human GASC-1 demethylase activity. GST-JMJD2C(1-420) H3K9me3 demethylation, DELFIA europium. 0.069% of 330,000 active. Q9H3R0. inhibition, % at 2.35 µM;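 active = more than half of a compound's replicate wells show inhibition beyond 50%, single wells judged on their own value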;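 also: signal counts dimethyl H3K9 product captured on neutravidin plate; 0% = median of DMSO wells and 100% = 0.3 times that DMSO median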
Target sequence (Q9H3R0 1-420 limits assumed): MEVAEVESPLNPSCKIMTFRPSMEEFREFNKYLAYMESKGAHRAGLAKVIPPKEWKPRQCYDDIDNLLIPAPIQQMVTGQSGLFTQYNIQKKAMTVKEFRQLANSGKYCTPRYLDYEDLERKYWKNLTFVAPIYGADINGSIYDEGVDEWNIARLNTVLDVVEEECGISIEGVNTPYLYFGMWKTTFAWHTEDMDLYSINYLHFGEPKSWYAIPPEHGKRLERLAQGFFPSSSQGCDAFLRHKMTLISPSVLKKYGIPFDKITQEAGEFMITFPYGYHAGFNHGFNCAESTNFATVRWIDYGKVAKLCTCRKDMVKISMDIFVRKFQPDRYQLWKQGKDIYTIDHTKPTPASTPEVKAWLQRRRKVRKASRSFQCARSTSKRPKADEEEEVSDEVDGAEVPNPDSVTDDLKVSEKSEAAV
Granule exo inh – lytic granule exocytosis inhibition; TALL-104 LAMP-1 surface exposure, flow cytometry; cells stimulated with thapsigargin and PMA; inhibition, % at 10 µM; 0.66% of 360,000 active;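 active = inhibition above about 55%, limit read from the data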
SMARCA2 activ – increases SMARCA2 function in MMTV reporter cells. MG213 cells, MMTV-luciferase reporter, dexamethasone, overnight. 1% of 370,000 active. activation, % at 9.1 µM; in the data active = activation above about 7.8%;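 also: 0% = vehicle wells and 100% = reference activator wells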
Active calls of the source: *. In the library only some 5.4% were active in any assay of this set; here they are far more common.

How did CCOc1ccc(C(=O)NC2CC3CCCC(C2)N3Cc2ccccc2)cc1 (configuration not stated) do in these assays?
MIN6 prolif: -1.8; M18AAP inhibitor: 3.2; JMJD2C inh: -4.5; Granule exo inh: 4.1; SMARCA2 activ: -1.7

Results for Cc1ccc(SC[C@H](CC(C)C)N2CCN(C)CCC2=O)cc1 ?
MIN6 prolif: 3.8; JMJD2C inh: 10.9; Granule exo inh: -1.3; SMARCA2 activ: 6.9

What do the screens show for `COC(=O)c1ccccc1NC(=S)NC(=O)c1ccccc1C`?
MIN6 prolif: -6.3; M18AAP inhibitor: 8.6; ALR H2O2 inh: 97.4*; JMJD2C inh: -14.5; Granule exo inh: 0.2; SMARCA2 activ: -1.7

What do the screens show for `COc1ccc(C(=O)C2(C(=O)NCc3ccccc3)CC(c3ccccc3C(F)(F)F)=NO2)cc1` (configuration not stated)?
SMARCA2 activ: -3.7

Results for CCCn1c(N)c(C(=O)CSc2nnc(N)s2)c(=O)[nH]c1=O ?
MIN6 prolif: 0.5; ALR H2O2 inh: 0.0; JMJD2C inh: -0.2; Granule exo inh: 6.6; SMARCA2 activ: -3.4

What do the screens show for `CC(O)CC(C(=O)NNc1ccccc1)C(=O)NNc1ccccc1` (configuration not stated)?
MIN6 prolif: -3.8; M18AAP inhibitor: 11.3; ALR H2O2 inh: 99.1*; JMJD2C inh: -6.0; Granule exo inh: 2.7; SMARCA2 activ: 2.0

How did COc1ccc(/C=N/NC(=O)CCn2nc(C)cc2C)cc1O do in these assays?
MIN6 prolif: 2.7; M18AAP inhibitor: -12.2; ALR H2O2 inh: 77.4*; JMJD2C inh: -5.1; Granule exo inh: 1.4; SMARCA2 activ: -1.5

How did O=C(C=Cc1ccco1)c1ccco1 do in these assays?
Granule exo inh: 30.2; SMARCA2 activ: -2.4

Results for Cc1ccc2nc(C)cc(N/N=C/c3ccccc3O)c2c1 ?
MIN6 prolif: -2.5; M18AAP inhibitor: 0.5; ALR H2O2 inh: 98.6*; JMJD2C inh: -8.7; Granule exo inh: 19.0; SMARCA2 activ: 1.0

Results for CC(=O)C1=C(C)NC(SCC(=O)c2cc(Cl)ccc2Cl)=C(C#N)C1c1ccco1 (configuration not stated) ?
MIN6 prolif: -4.5; M18AAP inhibitor: 3.0; ALR H2O2 inh: -7.2; JMJD2C inh: -1.4; Granule exo inh: 0.2; SMARCA2 activ: -2.9

How did Cc1cc(C)n2cc(CSc3nc4ccccc4[nH]3)nc2n1 do in these assays?
MIN6 prolif: 0.2; M18AAP inhibitor: -6.2; ALR H2O2 inh: 99.0*; JMJD2C inh: 6.6; Granule exo inh: -9.6; SMARCA2 activ: 0.0

How did Cc1ccc(N2C(=O)C3C4C=CC(C4)C3C2=O)cc1C (configuration not stated) do in these assays?
MIN6 prolif: -2.3; M18AAP inhibitor: -0.8; ALR H2O2 inh: 15.9; JMJD2C inh: -4.9; Granule exo inh: 0.2; SMARCA2 activ: -0.3

How did Cc1[nH]c2ccccc2c1C(C[N+](=O)[O-])c1cccc(O)c1 (configuration not stated) do in these assays?
MIN6 prolif: -0.3; M18AAP inhibitor: 3.6; ALR H2O2 inh: 98.0*; JMJD2C inh: -12.2; Granule exo inh: -12.8; SMARCA2 activ: -3.4

What do the screens show for `CN1/C(=C\C=C(C#N)C#N)C(C)(C)c2ccccc21`?
MIN6 prolif: -1.1; M18AAP inhibitor: 3.7; ALR H2O2 inh: -9.0; JMJD2C inh: -1.3; Granule exo inh: -0.6; SMARCA2 activ: -1.5

How did O=C(Nc1ccc(Cl)c(S(=O)(=O)N2CCOCC2)c1)c1ccc(OCC2CCCO2)cc1 (configuration not stated) do in these assays?
MIN6 prolif: 0.7; M18AAP inhibitor: 3.3; ALR H2O2 inh: -5.0; JMJD2C inh: -40.8; Granule exo inh: 94.1*

Results for CC(=O)Nc1ccc(S(=O)(=O)N2CCN=C2SCc2ccc(C)cc2)cc1 ?
MIN6 prolif: -3.0; M18AAP inhibitor: -3.1; ALR H2O2 inh: -11.5; JMJD2C inh: -2.5; Granule exo inh: 28.5; SMARCA2 activ: 1.8

Results for CCCCOCCCNC(=O)C[C@H]1C[C@@]2(C(=O)OC)C(=C[C@H](C(C)(C)C)O[C@@H]2C)N(CCC2=CCCCC2)C1=O ?
SMARCA2 activ: -4.2

Results for Oc1ccc(Br)cc1-c1n[nH]c(=S)n1Cc1ccccc1 ?
MIN6 prolif: -1.4; M18AAP inhibitor: 9.5; JMJD2C inh: 0.8; Granule exo inh: 6.3; SMARCA2 activ: -2.6

How did C=CCN1[C@@H](C)[C@@H](c2ccccc2)Oc2c(Cl)cccc2S1(=O)=O do in these assays?
SMARCA2 activ: 6.4

Results for CC(C)(C)S(=O)N1C[C@@H]2CC(=O)C(CCO)=C2[C@H]1CCO (some centres not stated) ?
SMARCA2 activ: -5.3

What do the screens show for `c1ccc2sc(-n3cc(C4CCCCC4)nn3)nc2c1`?
Granule exo inh: -5.8; SMARCA2 activ: 6.1

Results for COc1ccc(NC(=O)c2cccc3c(-c4ccc(O)c(OC)c4)coc23)cc1 ?
Granule exo inh: 10.8; SMARCA2 activ: -2.6

How did COC(=O)c1ccc(Cn2ccc3ccc(-c4ccc5ccn(C(=O)c6ccccc6OC)c5c4)cc32)cc1 do in these assays?
SMARCA2 activ: -0.3

How did COc1ccc(-c2n(CC(=O)OC3CC(C)CCC3C(C)C)c3ccccc3[n+]2C)cc1 (configuration not stated) do in these assays?
M18AAP inhibitor: -1.8; JMJD2C inh: 10.4; Granule exo inh: 37.0; SMARCA2 activ: 2.2

How did C=C(C)Cn1c(SCC(=O)N/N=C(\C)c2ccc(Br)cc2)nnc1-c1ccc(Br)cc1 do in these assays?
SMARCA2 activ: -4.2

What do the screens show for `COCCCNC(=O)C[C@H]1C[C@@]2(C(=O)OC)C(=C[C@H](COCc3ccccc3)O[C@@H]2C)N(Cc2cccc3ccccc23)C1=O`?
SMARCA2 activ: -3.7

Results for CC(=O)Nc1cc(C(C)(C)C)c(O)c(C(C)(C)C)c1 ?
MIN6 prolif: -1.3; M18AAP inhibitor: 30.6*; ALR H2O2 inh: 2.3; JMJD2C inh: 2.9; Granule exo inh: 4.2; SMARCA2 activ: 2.6

What do the screens show for `Cc1cc(C)cc(NC(=O)NCCCN2CCN(c3ccc(F)cc3)CC2)c1`?
SMARCA2 activ: -5.0

What do the screens show for `CSc1ccc2[nH]c(=O)cc(C)c2c1`?
MIN6 prolif: 1.3; M18AAP inhibitor: -10.1; ALR H2O2 inh: 99.8*; JMJD2C inh: -1.2; Granule exo inh: -10.6; SMARCA2 activ: 0.7

What do the screens show for `C=CCn1c(C)csc1=Nc1ccccc1C`?
MIN6 prolif: -0.3; M18AAP inhibitor: 10.1; ALR H2O2 inh: 98.9*; JMJD2C inh: -12.1; Granule exo inh: -0.2; SMARCA2 activ: 3.8

How did CCOC(=O)[C@@]12CCC3=C1N(CCC3)C(=O)[C@H](CC(=O)NCc1cccc(C(F)(F)F)c1)C2 do in these assays?
SMARCA2 activ: -2.8

What do the screens show for `CCN(CC)CCCNC(=O)CC1Oc2ccccc2NC1=O` (configuration not stated)?
SMARCA2 activ: 5.9

Results for Cc1ccc(CCNC(=O)C2CCCN(S(=O)(=O)c3cnc[nH]3)C2)cc1 (configuration not stated) ?
MIN6 prolif: -4.0; M18AAP inhibitor: -13.1; ALR H2O2 inh: 48.6; JMJD2C inh: -6.9; Granule exo inh: -1.5; SMARCA2 activ: -2.0

Assay outcomes: PubChem BioAssay, several laboratories
